We go through 71 compounds from the antibiotic and cytotoxicity screens of Wong et al. (2023).

Among all 39,000 compounds or so, about 3,300 (8.5%) were called active. Many of the other results were omitted from the sample, so actives are more common in it than they were.

The assay concerns HepG2. Put plainly: cytotoxicity call (relative viability < 0.9). The settings on record: 10 µM.
For `C[C@H](CO)N1C[C@H](C)[C@@H](CN(C)S(=O)(=O)c2cccs2)OCCCC[C@H](C)Oc2ccc(NS(=O)(=O)c3cn(C)cn3)cc2C1=O`, the cytotoxicity call was “inactive”.

On to `CO[C@H]1CN(C)C(=O)c2cc(NC(=O)NC3CCCCC3)ccc2OC[C@H](C)N(CCc2ccccc2)C[C@@H]1C`, for which the cytotoxicity call was “inactive”.

With `COc1ccc(NC(=O)N(C)C[C@@H]2OCCCC[C@@H](C)Oc3ccc(NS(=O)(=O)c4cccs4)cc3C(=O)N([C@@H](C)CO)C[C@H]2C)cc1`, the cytotoxicity call is “inactive”.

Turning to `CO[C@@H]1CN(C)C(=O)c2cc(NS(=O)(=O)CC(F)(F)F)ccc2OC[C@@H](C)N(Cc2ccccn2)C[C@H]1C`, the cytotoxicity call was “inactive”.

In the case of `O=S(=O)(c1cccc(OC(F)F)c1)N1[C@@H]2CC[C@@H](C2)[C@H]1c1nc2cccc(OCc3ccccc3)c2[nH]1`, the cytotoxicity call is “inactive”.

As for `CC(C)CN[C@H]1CCS(=O)(=O)C1`, the cytotoxicity call was “inactive”.

For `CN(C)C(=O)c1ccc(-c2cccc(-c3nc(C(=O)NCc4ccccc4)cc4c3[C@@H](CCO)N([S@@](=O)C(C)(C)C)C4)c2)cc1`, the cytotoxicity call was “inactive”.

On to `COCC#Cc1ccc2c(c1)O[C@@H](CN(C)C(=O)Nc1ccccc1F)[C@@H](C)CN([C@@H](C)CO)S2(=O)=O`, for which the cytotoxicity call is “inactive”.

Turning to `O=C1CN(S(=O)(=O)Cc2ccccc2)C[C@@H]2[C@@H](c3ccc(C#Cc4cccc(F)c4)cc3)[C@@H](CO)N12`, the cytotoxicity call is “active”.

In the case of `COc1ccc(S(=O)(=O)N(C)C[C@H]2OCCCC[C@H](C)Oc3ccc(NC(=O)Nc4cccc5ccccc45)cc3C(=O)N([C@@H](C)CO)C[C@H]2C)cc1`, the cytotoxicity call is “inactive”.

With `Fc1ccccc1[C@H]1Nc2ccc3ccccc3c2[C@H]2C=CC[C@@H]21`, the cytotoxicity call was “inactive”.

In the case of `C[C@@H]1CN([C@H](C)CO)C(=O)c2cc(NC(=O)Nc3ccc4c(c3)OCO4)ccc2O[C@@H](C)CCCCO[C@@H]1CN(C)Cc1ccc2c(c1)OCO2`, the cytotoxicity call is “active”.

Consider `C[C@@H]1CN([C@@H](C)CO)C(=O)c2cc(NC(=O)NC3CCCCC3)ccc2O[C@@H](C)CCCCO[C@H]1CN(C)Cc1ccc(C(F)(F)F)cc1`, for which the cytotoxicity call was “active”.

As to `C[C@H]1CCCCO[C@H](CN(C)C(=O)NC2CCCCC2)[C@@H](C)CN([C@@H](C)CO)C(=O)c2cc(NC(=O)CCC(F)(F)F)ccc2O1`, the cytotoxicity call was “inactive”.

For the compound `COc1ccc(S(=O)(=O)N(C)C[C@H]2Oc3ncc(Br)cc3C(=O)N([C@@H](C)CO)C[C@@H]2C)cc1`, the cytotoxicity call is “inactive”.

Consider `Cc1ccc(S(=O)(=O)N(C)C[C@H]2OCCCC[C@H](C)Oc3ccc(NC(=O)C4CCCCC4)cc3C(=O)N([C@@H](C)CO)C[C@H]2C)cc1`, for which the cytotoxicity call is “inactive”.

Turning to `C[C@H]1CN([C@@H](C)CO)C(=O)c2cccc(NS(=O)(=O)c3ccc(Cl)cc3)c2O[C@H]1CN(C)Cc1ccc(Cl)c(Cl)c1`, the cytotoxicity call is “inactive”.

For the compound `COc1ccc2c3c([nH]c2c1)[C@@H](CO)N(CC1CCOCC1)C[C@]13CCN(CC1)C(=O)C1CCOCC1`, the cytotoxicity call was “inactive”.

As to `Cc1ccc(S(=O)(=O)Nc2ccc3c(c2)C(=O)N([C@H](C)CO)C[C@H](C)[C@@H](CN(C)CC2CCCCC2)OCCCC[C@H](C)O3)cc1`, the cytotoxicity call was “inactive”.

On to `Nc1ncnc2c1c(I)cn2[C@@H]1O[C@H](CO)[C@@H](O)[C@H]1O`, for which the cytotoxicity call is “active”.

As for `C[C@@H]1CN([C@H](C)CO)C(=O)c2cc(NS(=O)(=O)c3ccccc3)ccc2O[C@H]1CN(C)S(=O)(=O)c1cn(C)cn1`, the cytotoxicity call is “inactive”.

Take `COc1ccc(NC(=O)N(C)C[C@@H]2Oc3c(NC(=O)C4CC4)cccc3C(=O)N([C@@H](C)CO)C[C@H]2C)cc1`: the cytotoxicity call is “inactive”.

`C[C@H]1CN([C@@H](C)CO)C(=O)c2cc(NS(=O)(=O)c3ccccc3)ccc2O[C@H]1CN(C)S(=O)(=O)c1cccs1`: the cytotoxicity call was “inactive”.

Turning to `C[C@H](CO)N1C[C@H](C)[C@H](CN(C)Cc2ccc(C(F)(F)F)cc2)OCCCC[C@H](C)Oc2ccc(NC(=O)Nc3ccc4c(c3)OCO4)cc2C1=O`, the cytotoxicity call was “inactive”.

As for `C[C@H]1CN([C@@H](C)CO)C(=O)Cc2cc(NC(=O)Nc3ccc(C(F)(F)F)cc3)ccc2O[C@@H]1CN(C)C(=O)Nc1cccc2ccccc12`, the cytotoxicity call was “inactive”.

Regarding `C[C@@H]1CN([C@H](C)CO)C(=O)Cc2cc(NC(=O)c3ccncc3)ccc2O[C@@H]1CN(C)Cc1ccncc1`, the cytotoxicity call was “inactive”.

For `COc1cc2c(cc1OC)CN(C(=O)[C@H]1[C@@H]3C(=O)O[C@@H](c4ccccc4)[C@@H](c4ccccc4)N3[C@@H](c3ccc(OCCO)cc3)[C@]13C(=O)Nc1ccc(C#CC4(O)CCCCCC4)cc13)CC2`, the cytotoxicity call was “inactive”.

Turning to `C[C@H]1CN([C@@H](C)CO)C(=O)c2cc(NC(=O)Nc3cccc4ccccc34)ccc2O[C@@H]1CN(C)Cc1ccc(Oc2ccccc2)cc1`, the cytotoxicity call was “active”.

For `C[C@@H]1CN([C@@H](C)CO)C(=O)c2cc(NC(=O)c3ccccc3)ccc2O[C@@H](C)CCCCO[C@@H]1CN(C)Cc1ccc2c(c1)OCO2`, the cytotoxicity call was “inactive”.

On to `C[C@@H]1CCCCO[C@@H](CN(C)C(=O)Nc2cccc3ccccc23)[C@@H](C)CN([C@H](C)CO)C(=O)c2cc(NS(=O)(=O)c3ccc(Cl)cc3)ccc2O1`, for which the cytotoxicity call was “inactive”.

Consider `Cc1ccc(S(=O)(=O)Nc2ccc3c(c2)C(=O)N([C@H](C)CO)C[C@H](C)[C@H](CN(C)C(=O)CCC(F)(F)F)OCCCC[C@@H](C)O3)cc1`, for which the cytotoxicity call is “inactive”.

As to `Cc1noc(C)c1NC(=O)Nc1ccc2c(c1)C(=O)N([C@H](C)CO)C[C@H](C)[C@H](CN(C)Cc1ccc(Cl)c(Cl)c1)O2`, the cytotoxicity call is “inactive”.

Take `C[C@H]1CN([C@@H](C)CO)C(=O)Cc2cc(NC(=O)Nc3ccc(C(F)(F)F)cc3)ccc2O[C@@H]1CN(C)C(=O)Nc1ccccc1`: the cytotoxicity call is “inactive”.

As to `O=C(CN1CCNCC1)c1ccc(F)cc1`, the cytotoxicity call was “inactive”.

For `C[C@@H]1CN([C@H](C)CO)C(=O)c2cc(NS(=O)(=O)c3ccccc3)ccc2O[C@H]1CN(C)C(=O)Nc1cccc2ccccc12`, the cytotoxicity call is “inactive”.

With `CO[C@@H]1CN(C)C(=O)c2cc(NC(=O)C3CCOCC3)ccc2OC[C@@H](C)N(C(=O)C2CCOCC2)C[C@H]1C`, the cytotoxicity call is “inactive”.

On to `Cc1ccc(S(=O)(=O)Nc2ccc3c(c2)CC(=O)N([C@H](C)CO)C[C@H](C)[C@@H](CN(C)S(=O)(=O)c2ccccc2)O3)cc1`, for which the cytotoxicity call is “inactive”.

Regarding `C[C@@H]1CN([C@H](C)CO)C(=O)c2cccc(NC(=O)Nc3ccc4c(c3)OCO4)c2O[C@H]1CN(C)Cc1ccc(C(F)(F)F)cc1`, the cytotoxicity call is “active”.

For `C[C@@H]1CCCCO[C@H](CN(C)CC2CCCCC2)[C@H](C)CN([C@H](C)CO)C(=O)c2cc(NS(=O)(=O)c3ccccc3)ccc2O1`, the cytotoxicity call is “inactive”.

As to `COc1ccc(C#Cc2ccc3c(c2)O[C@H](CN(C)C(=O)CN2CCOCC2)[C@@H](C)CN([C@H](C)CO)S3(=O)=O)cc1`, the cytotoxicity call was “inactive”.

Take `Cc1ccc(S(=O)(=O)N(C)C[C@@H]2OCCCC[C@@H](C)Oc3ccc(NC(=O)Nc4ccc5c(c4)OCO5)cc3C(=O)N([C@@H](C)CO)C[C@@H]2C)cc1`: the cytotoxicity call is “inactive”.

For `COC(=O)[C@@H](NC(=O)Cn1cc(C(=O)NO)nn1)c1ccccc1`, the cytotoxicity call was “active”.

On to `O=C(Nc1ccc(C(F)(F)F)cc1)Nc1ccc2c(c1)[C@@H]1C[C@H](CC(=O)N3CCc4ccccc4C3)O[C@@H](CO)[C@@H]1O2`, for which the cytotoxicity call was “inactive”.

Regarding `O=C(O)c1ccc2nc(O)c(=O)[nH]c2c1`, the cytotoxicity call was “inactive”.

For `N#CCN(CC#N)C(=O)c1ccco1`, the cytotoxicity call was “inactive”.

Turning to `C[C@H](CO)N1C[C@H](C)[C@@H](CN(C)CC2CCCCC2)Oc2ccc(NC(=O)Cc3cn(C)c4ccccc34)cc2C1=O`, the cytotoxicity call was “inactive”.

As for `COc1ccc2c3c(n(c2c1)C)[C@H](CO)N(C[C@]13CCN(CC1)C(=O)C1CCOCC1)C(=O)C1CCOCC1`, the cytotoxicity call is “inactive”.

As to `COc1ccc(CN2C[C@H](C)[C@@H](OC)CN(C)C(=O)c3cc(NC(=O)c4nc5ccccc5s4)ccc3OC[C@@H]2C)cc1`, the cytotoxicity call is “inactive”.

Consider `C[C@H]1CN([C@@H](C)CO)C(=O)CCCn2cc(nn2)CO[C@@H]1CN(C)S(=O)(=O)c1ccc2ccccc2c1`, for which the cytotoxicity call is “inactive”.

Regarding `CO[C@@H]1CN(C)C(=O)c2ccc(NC(=O)c3cc(C)on3)cc2OC[C@@H](C)N(C(=O)C2CCC2)C[C@H]1C`, the cytotoxicity call is “inactive”.

As for `C[C@@H]1CN([C@@H](C)CO)C(=O)Cc2cc(NS(=O)(=O)c3cccs3)ccc2O[C@@H]1CN(C)S(=O)(=O)c1cn(C)cn1`, the cytotoxicity call was “inactive”.

As for `CC(=O)OCC(=O)C1(O)CCC2C3CCC4=CC(=O)CCC4(C)C3C(O)CC21C` (stereo unspecified), the cytotoxicity call was “inactive”.

In the case of `COc1cccc(C#Cc2ccc([C@H]3[C@H](CO)N4C(=O)CN(S(=O)(=O)c5ccccc5C)C[C@@H]34)cc2)c1`, the cytotoxicity call was “inactive”.

`C[C@@H]1CN([C@@H](C)CO)C(=O)c2cc(NC(=O)Nc3cccc4ccccc34)ccc2O[C@@H](C)CCCCO[C@H]1CN(C)C(=O)Nc1cccc2ccccc12`: the cytotoxicity call is “inactive”.

Turning to `C[C@@H]1CN([C@@H](C)CO)C(=O)c2cc(NC(=O)Nc3ccc4c(c3)OCO4)ccc2O[C@@H](C)CCCCO[C@@H]1CN(C)Cc1ccccc1`, the cytotoxicity call was “active”.

Regarding `COc1ccc2c3c([nH]c2c1)[C@H](CO)N(C[C@]13CCN(CC1)C(=O)c1cccnc1)C(=O)c1cccnc1`, the cytotoxicity call was “inactive”.

`COc1cccc(S(=O)(=O)N(C)C[C@@H]2Oc3cc(C#CCC(C)C)ccc3S(=O)(=O)N([C@@H](C)CO)C[C@@H]2C)c1`: the cytotoxicity call was “inactive”.

As for `COc1ccccc1CN1C(=O)c2ccccc2[C@](Cc2ccccc2I)(C(=O)NC2CC2)[C@@H]1c1ccc(CO)cc1`, the cytotoxicity call was “active”.

`Cc1cc(=O)n2ncnc2[nH]1`: the cytotoxicity call was “inactive”.

In the case of `C[C@H](CO)N1C[C@H](C)[C@@H](CN(C)Cc2ccc(C(=O)Nc3ccccc3N)cc2)Oc2ccc(NC(=O)CCC(F)(F)F)cc2CC1=O`, the cytotoxicity call was “inactive”.

Regarding `COc1ccc(C(=O)Nc2cccc(CN3C(=O)[C@@]4(O[C@@H](CC(=O)N5CCC[C@H]5CO)[C@H]([Si](C)(C)c5ccc(OC)cc5)[C@H]4C)c4ccccc43)c2)cc1`, the cytotoxicity call was “inactive”.

Consider `C[C@@H]1CN([C@H](C)CO)S(=O)(=O)c2ccc(-c3cccc(C(=O)N(C)C)c3)cc2O[C@@H]1CN(C)C(=O)Cc1ccccn1`, for which the cytotoxicity call was “inactive”.

Take `CON=C(C(=O)NC1C(=O)N2C(C(=O)[O-])=C(CSc3nc(=O)c([O-])nn3C)CSC12)c1csc(N)n1.O.O.O.[Na+].[Na+]` (stereo unspecified): the cytotoxicity call is “inactive”.

`C[C@@H]1CCCCO[C@@H](CN(C)C(=O)Nc2ccc(F)cc2)[C@@H](C)CN([C@@H](C)CO)C(=O)c2cc(NC(=O)NC3CCCCC3)ccc2O1`: the cytotoxicity call is “active”.

As to `COc1ccc(NC(=O)N(C)C[C@@H]2OCCCC[C@H](C)Oc3ccc(NC(=O)Nc4ccc5c(c4)OCO5)cc3C(=O)N([C@H](C)CO)C[C@@H]2C)cc1`, the cytotoxicity call was “inactive”.

Turning to `C[C@@H]1CCCCO[C@@H](CN(C)CC2CCCCC2)[C@H](C)CN([C@@H](C)CO)C(=O)c2cc(NC(=O)Nc3ccc4c(c3)OCO4)ccc2O1`, the cytotoxicity call was “inactive”.

For `CNC(=O)C[C@H]1CC[C@@H]2[C@H](COC[C@@H](O)CN2C(=O)c2ccccn2)O1`, the cytotoxicity call was “inactive”.

Take `C[C@@H]1CN([C@H](C)CO)C(=O)c2cccc(NC(=O)c3cnccn3)c2O[C@@H]1CN(C)Cc1ccc2c(c1)OCO2`: the cytotoxicity call was “inactive”.

For the compound `C[C@H](CO)N1C[C@H](C)[C@@H](CN(C)C(=O)Nc2ccc(C(F)(F)F)cc2)Oc2ccc(NC(=O)CCCCCC(=O)Nc3ccccc3N)cc2C1=O`, the cytotoxicity call was “inactive”.

As to `C[C@H]1CCCCO[C@@H](CN(C)Cc2ccccc2)[C@@H](C)CN([C@@H](C)CO)C(=O)c2cc(NS(=O)(=O)c3cccs3)ccc2O1`, the cytotoxicity call is “active”.

As to `C[C@H]1CN([C@@H](C)CO)C(=O)Cc2cc(NC(=O)Cn3cnnn3)ccc2O[C@H]1CN(C)Cc1ccc(C(=O)Nc2ccccc2N)cc1`, the cytotoxicity call is “inactive”.
